Assay results published in PubChem BioAssay AID588343 (Broad Institute, 2011).
About 650 (54%) of roughly 1,200 compounds were called active. Not shown: some 5% with an inconclusive outcome.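 The calls were made as follows: active = signal-lowering curve whose fitted half-maximal concentration is at or below ten times the top valid dose tested; inconclusive = flat curve with 30 to 70% inhibition, or poor fit; inactive = signal increase, flat within 30%, or potency beyond limit.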 So high a share suggests a set chosen from earlier hits. Only a sample is shown. Measured potencies and affinities stand elsewhere.

Assay: EBV LMP1 TES2 canonical NF-kB signalling blockers – cell-based, HEK293, luciferase, cherry-pick, dose response (AID 588343)
Conditions: HEK293 LMP1 TES2 NF-kB luciferase reporter, 16 h; series mostly up to 35 µM

outcome, inactive:
Cc1cc(=O)[nH]c(=S)[nH]1
C=CC[N+](C)(C)C/C(Cl)=C(\Cl)c1ccccc1
O=c1cc(C2CCCCC2)[nH]c(=O)[nH]1
CC(C)NC(=O)N(C)C[C@H]1Oc2c(NC(=O)Nc3ccc4c(c3)OCO4)cccc2C(=O)N([C@H](C)CO)C[C@@H]1C
Cc1ccc(S(=O)(=O)N2CCN(C(=O)COC(=O)COc3ccc(Cl)cc3)CC2)c(C)c1
CCC(C)N1C(=O)CCC1C(=O)N1CCN(c2ccc(F)cc2)CC1 (centres undefined)
COc1cc2cc(C(=O)N3CCN(c4ccccc4OC)CC3)[nH]c2cc1OC
O=C1c2cccc3c(O)ccc(c23)C(=O)N1c1ccc(Cl)cc1
O=C(CC(c1ccc(F)cc1)c1ccco1)N1CCOCC1 (centres undefined)
Fc1cccc(Cl)c1/C=N/n1c(-c2cccnc2)n[nH]c1=S
COc1ccc(/C=C/C(=O)OCC(=O)NCc2ccco2)cc1OC
O=C(NCc1ccco1)C1CC(=O)N(c2cccc(Cl)c2)C1 (centres undefined)
COc1cc(NCCCCCCN)c2ncccc2c1OC
O=C(Nc1ccc(F)c(F)c1)C1CCCCC1
Cc1ccc(S(=O)(=O)N2CCN(C(=O)CSc3nnnn3C)C2)cc1
COC(=O)c1ccccc1NC(=O)CSc1nnnn1C
O=C1c2ccccc2C(O)N1Cc1ccccc1 (centres undefined)
Cc1cc(=S)[nH]c2ccccc12
Cc1ccc(-n2c(=O)c3c(c4cc(C)ccc4n3C)n(CC(=O)NCC3CCCO3)c2=O)cc1 (centres undefined)
COC(=O)c1c(O)ccc(Oc2ccccc2)c1C(=O)OC
NC(=O)OCC(COC(N)=O)c1ccccc1
CC1CCN(CCOc2ccc(C(=O)c3ccccc3)cc2)CC1
O=C(O)c1ccccc1Nc1cccc(OCc2ccc3ccccc3n2)c1
CCN(CC)S(=O)(=O)c1ccc(N=NC2=C(O)CCCC2=O)cc1
Cc1cc(NC(=O)CSc2ccnc(=O)[nH]2)no1
COC(=O)c1c(NC(=O)c2nn(C)cc2Cl)sc2c1CCCC2
Nc1ccccc1SC1CC(=O)N(c2ccccc2Cl)C1=O (centres undefined)
Cc1ccc(S(=O)(=O)N[C@H](C(=O)N2CCC(C(=O)N[C@@H](CC(=O)O)C(=O)O)CC2)C(C)C)cc1
CCCSc1ccc([C@@H]2[C@H]3C(=O)N(C)C(=O)[C@H]3[C@]3(C(=O)OC)CCCN23)cc1OC
CC(C)N1CCN(c2ccc(OC[C@H]3CO[C@](Cn4cncn4)(c4ccc(Cl)cc4Cl)O3)cc2)CC1
COC(=O)C1=C(C(=O)c2ccccc2)C(c2ccccc2)n2nnnc2N1 (centres undefined)
Cc1cc(C)n2nc(CC(=O)NC3CCCCCC3)nc2n1
Cc1cc(=O)[nH]c(N/N=C/c2ccc(C)o2)n1
Cc1cc(C)c2sc(NC(=O)C3CC3)nc2c1
CCSC1=C(C#N)C(c2ccc(C)o2)CC(=O)N1 (centres undefined)
CC(=O)/C=C/c1ccccc1O
COc1ccc(-c2csc(Nc3cccc(C)n3)n2)cc1OC
CCOC(=O)c1c(NC(=O)C2C3CCC(O3)C2C(=O)O)sc(C)c1-c1ccc(F)cc1 (centres undefined)
CCN1C(=O)[C@@H]2[C@@H](c3ccc(-c4ccc(Cl)c(Cl)c4)cc3)N3CCC[C@@]3(C(=O)OC)[C@@H]2C1=O
COc1ccc([C@H]2N[C@]3(CCCN(Cc4ccco4)C3=O)[C@H]3C(=O)N(Cc4ccccc4)C(=O)[C@@H]23)cc1
O=C1N[C@@H](Cc2c[nH]c3ccccc23)COC(=O)[C@H](Cc2ccc(F)cc2)C/C=C\C[C@H]1CC(=O)N(CCO)Cc1ccccc1
Cc1sc2nc(SCC(=O)OC(C)C)n(C)c(=O)c2c1C
CCCCCn1c(N2CCOCC2)nc2c1c(=O)n(CC(N)=O)c(=O)n2C
COc1cc2c(CCNC(C)=O)c[nH]c2cc1Cl
CC(C)OCCCNC(=O)C1CCC(CNS(=O)(=O)c2ccccc2)CC1 (centres undefined)
O=S(=O)(NC1c2cccc3cccc(c23)C1Sc1ncccn1)c1ccccc1 (centres undefined)
COc1ccc(C(=O)NCCNc2nc3cc(C)c(C)cc3cc2C)cc1
Cc1onc(-c2ccccc2)c1C(=O)NC(=S)NNC(=O)c1ccc(O)cc1O
CCC(C)(C)NC(=O)C(c1ccc(F)cc1)N(CCOC)C(=O)CCC(=O)Nc1nccs1 (centres undefined)
COc1cccc(C(=O)OCn2nnc3ccccc3c2=O)c1OC
O=C(O)c1ccc(C=NN=C2c3ccccc3-c3ccccc32)cc1
CNC(=S)Nc1ccc2nc(C)c(C)nc2c1
O=C(N/N=C/c1cccnc1)c1cc(-c2cccs2)nc2ccccc12
O=C1CC(c2cccs2)Cc2nc(NC(=O)C3CC3)ncc21 (centres undefined)
CC(C)[C@H](N[C@@H](C)c1ccccc1)c1c(O)ccc2ccccc12
CCn1c(SC(C)C)nnc1-c1c[nH]c2ccccc12
COc1ccccc1-n1c(-c2ccccc2)n[nH]c1=S
CC(=O)c1cc(C(=O)Nc2ccc(C(=O)O)cc2)oc1C
COc1ccc(-c2nc(CN3CCC(C(=O)N4CCOCC4)CC3)c(C)o2)cc1C
COc1ccc(-n2cnc3c(cnn3CCC#N)c2=N)cc1
O=C(N/C(=C/c1ccc(Br)cc1)C(=O)N1CCOCC1)c1ccc(Br)o1
CCN(CC(=O)NCc1ccc(F)cc1)CC(=O)Nc1cc(S(=O)(=O)N(C)C)ccc1C
O=C(Nc1cc(Cl)ccc1Cl)C1Cc2ccccc2O/C1=N\O (centres undefined)
COc1ccc(CNC(=O)N2[C@H]3CC[C@@H]2C=C(c2ccc(F)cc2OCc2ccccc2)C3)cc1OC
Clc1cccc(CN2CCCCCC2)c1
Cc1cccc(Cn2nc(-n3cccc3)c3c(C)cc(C)nc32)c1
CN1CCc2cccc3c2C1Cc1ccc(O)c(O)c1-3 (centres undefined)
CCOc1ccccc1C(=O)NC1CC2CCCC(C1)N2Cc1nnnn1Cc1ccco1 (centres undefined)
COc1ccccc1NC(=O)C(=O)N/N=C(\C)CC(=O)Nc1ccccc1C(F)(F)F
COc1ccc(OC)c(NC(=O)COC(=O)COc2ccc(Nc3ccccc3)cc2)c1
S=C(NN=C1C2CC3CC(C2)CC1C3)Nc1ccccc1
COc1ccc(S(=O)(=O)N2CCCCCC2)cc1C(=O)OCc1cccc(OC)c1OC
CC(=O)Nc1ccc(S(=O)(=O)N2CCCC2)cc1
COC(=O)c1cc2n(n1)CCN(Cc1ccccc1Cl)C2=O
COC(=O)CCCC[C@@H]1SC[C@@H](NC(=O)OC)[C@@H]1NC(=O)OC
N#CCCn1cc(C(=O)Nc2ccccn2)c(-c2ccccc2)n1
C/C(=N\Nc1ccc(C(F)(F)F)cc1[N+](=O)[O-])C(C)C
CN(CC(=O)Nc1cccnc1)S(=O)(=O)c1ccc(Br)cc1
COc1ccc(S(=O)(=O)N2CCOCC2)cc1NC(=O)COC(=O)CCS(=O)(=O)c1ccc(C)cc1
N#CCN(N=Nc1ccccc1)c1ccccc1
COc1cccc(C2=CC(=O)C[C@H](c3ccc4c(c3)OCO4)C2)c1
CCOC(=O)C1CCN(S(=O)(=O)Cc2ccccc2)C1=O (centres undefined)
COc1cc(C2NC(=O)NC(C)=C2C(=O)OC2CCCC(C)C2)cc(Br)c1O (centres undefined)
Cc1cc(N2CCCC2=O)cc(C)c1S(=O)(=O)Nc1c(C)nn(C)c1C
N#CC1=C(N)OC2=C(C(=O)CCC2)C12C(=O)N1CCCc3cccc2c31 (centres undefined)
O=C1CCc2cc(OCCCCc3nnnn3C3CCCCC3)ccc2N1
CN(C)S(=O)(=O)c1cccc(NC(=O)c2n[nH]c(=O)c3ccccc23)c1
Cc1cc(C)nc(SCC(=O)OCN2C(=O)c3ccccc3C2=O)n1
Cc1cc(N=Cc2c(O)ccc3cc(Br)ccc23)no1
Cc1cc2ccccc2n1CCNC(=O)COc1ccc2ccccc2c1
CCOc1cccc(CNc2nnnn2C)c1
CCOc1ccc(N(C(C)C(=O)N2CCCCCC2)S(C)(=O)=O)cc1 (centres undefined)
CCOc1ccc(S(=O)(=O)N2CCC(C(=O)NCCc3ccc(S(N)(=O)=O)cc3)CC2)cc1
COc1ccccc1/C=C/C(=O)c1ccc(Cl)cc1
CCn1c(NC(=O)c2ccc(C)cc2)c2ccccc2nc1=O
COc1ccc(NC(=O)c2cc3c(CO)cnc(C)c3oc2=Nc2cccc(F)c2)c(OC)c1
Brc1ccc(-c2csc(N3CCCCCC3)n2)cc1
C=CCn1c(SCc2ccc3nonc3c2)nnc1-c1cccs1
Oc1ccccc1C=NN=Cc1c(O)ccc2ccccc12
COc1cccc(/C=N\NC(=O)c2ccc(C)nc2)c1
COc1cc(C2CC(=O)N3CN(Cc4ccccc4)CSC3=C2C#N)ccc1OCc1ccccc1 (centres undefined)
Cc1cc(C)c(S(=O)(=O)N2CCN(C(=O)c3ccccc3OCc3c(C)noc3C)CC2)c(C)c1
COc1cc(OC)cc(C(=O)N[C@H](C(=O)OCC(=O)c2ccc(C)c([N+](=O)[O-])c2)C(C)C)c1
COCCn1c(SCC(=O)N2CCc3ccccc32)nc2c(c1=O)SC(C)C2 (centres undefined)
COCCNC(=O)C1CCC(CNS(=O)(=O)c2ccccc2)CC1 (centres undefined)
COc1ccc(N2C3=[N+](CC2(C)O)c2ccccc2CC3)cc1 (centres undefined)
CC(CCc1ccco1)N(C)S(=O)(=O)c1csc(C(N)=O)c1 (centres undefined)
CCc1nnc(NC(=O)c2cc(S(=O)(=O)N3CCN(CC)CC3)ccc2Cl)s1
Cc1nn(CCCC(=O)Nc2cccnc2Cl)c(C)c1[N+](=O)[O-]
Cc1ccc(N2C(=O)c3ccccc3C2Nc2cccnc2)nc1 (centres undefined)
COC(=O)C1=NNC(C(=O)OC)C1c1ccccc1 (centres undefined)
CCOC(=O)C1=C(C)N(C)C(=O)NC1c1ccccc1OC (centres undefined)
CCCN(CC1CC1)c1nc(C)nc(Nc2c(Cl)cc(Cl)cc2Cl)c1Cl
CC1CCC(NC(=O)CC2Oc3ccccc3NC2=O)CC1 (centres undefined)
